For 100 molecules, Potency results are on record in PubChem BioAssay AID588856 (National Center for Advancing Translational Sciences (NCATS), 2011).

Molecules are shown by their SMILES. Where “and” joins values, the source holds several entries; their conditions need not be identical. Identical values can stand only once. Out of some 410,000 compounds screened, about 3,100 (0.76%) were called active. Calls come from the whole dose curve; as a rule, active = well fitted cell-killing curve with a large enough effect; inactive = no such curve, though single readings can be large or run the other way. Shown is part of a subset that was picked to be rich in actives. Where a call stands in place of a potency, no number is given. The source holds several records for some structures; these can differ, active in one and inactive in another.
Potency is the fitted concentration of half-maximal effect.

This assay is described as follows: qHTS for Inhibitors of TGF-b: Cytotox Counterscreen. To be noted: HepG2 CAGA-GFP viability, ATP luminescence, 18 h; series mostly up to 46.1 µM. The method, boiled down:
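CellTiter-Glo luminescence gave cytotoxicity after 18 hours at 37 degrees C. The cells were HepG2 CAGA-GFP in 1% FBS DMEM, stimulated with 500 pg/mL TGF-beta after compound addition. %Activity was normalised to no-cell wells (complete cell-killing) and DMSO (no toxicity), and curves were fitted and classified.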
A general note: qHTS replaces the single test concentration by a dilution series.
As for `O=C(Cc1ccc(Br)cc1)NCCN1CCOCC1`, the Potency result is “inactive”.

Consider `O=C(O)CCS(=O)(=O)c1ccc(-c2ccccc2)cc1`, for which the Potency entry is “inactive”.

As for `Cc1ccc(F)cc1S(=O)(=O)N1CCC(c2nc3ccccc3s2)CC1`, the Potency entry is “inactive”.

In the case of `Cc1ccc(-c2nn(CCC(=O)Nc3ccc(Cl)c(Cl)c3)c(=O)c3ccccc23)cc1`, the Potency result was “inactive”.

In the case of `Cc1cccc(NS(=O)(=O)c2ccc(-c3cnc(C4CC4)o3)cc2)c1`, the Potency result was “inactive”.

Take `Cc1cccc(-n2c(SCC(N)=O)nc3c(oc4ccccc43)c2=O)c1`: the Potency entry is “inactive”.

For the molecule `CC(=O)Nc1cccc(NC(=O)CSc2nccn2Cc2ccc3c(c2)OCO3)c1`, the Potency result is “inactive”.

`CO[C@H]1O[C@@H]2O[C@@]3(C)CC[C@@H]4[C@@H](C)CC[C@@H]([C@H]1C)[C@@]24OO3`: the Potency result was “inactive”.

Regarding `Clc1cccc[n+]1CCCC[n+]1ccccc1Cl`, the Potency entry was “inactive”.

`Cc1cccc(-n2ncc(C(=O)N3CCN(c4ccc(Cl)cc4)CC3)c2C2CCN(C(=O)OC(C)(C)C)CC2)c1`: the Potency result was “inactive”.

For `Cc1ccc(Cn2c(CCCNC(=O)C3CCCCC3)nc3ccccc32)cc1`, the Potency result is “inactive”.

On to `O=C(NCc1ccccc1)C(=O)NCC(c1ccco1)S(=O)(=O)c1ccc(Cl)cc1` (stereo not given), for which the Potency result was “inactive”.

With `Cc1cccc(NC(=O)CCn2c(=O)oc3ccccc32)c1`, the Potency entry was “inactive”.

On to `CCOC(=O)N1CCc2c(sc3c2C(=O)NC(c2ccccc2F)N3)C1` (stereo not given), for which the Potency entry is “inactive”.

As for `C=C1CCN(C(CC(C)C)C(=O)N2CCOCC2)S(=O)(=O)c2ccccc21` (stereo not given), the Potency result is “inactive”.

Regarding `O=c1[nH]c(CCl)nc2cc(-c3ccc(Cl)cc3)sc12`, the Potency is 4.47 µM (active).

Take `CCOC(=O)Cn1c(=O)n(-c2ccccc2OC)c2nc(-c3cccc(F)c3)nc(C(N)=O)c21`: the Potency entry was “inactive”.

As for `COc1ccccc1CNC(=O)CS(=O)(=O)c1cccc2nsnc12`, the Potency result is “inactive”.

For `C=C1C=C(C(F)F)n2ncc(C(=O)NCCc3ccccc3OC)c2N1`, the Potency result was “inactive”.

On to `Cc1cc(C)c(NC(=O)CN2C(=O)c3cccnc3Oc3ccc(Cl)cc32)c(C)c1`, for which the Potency result was “inactive”.

Turning to `Cc1nnc(N2CCCC(C(=O)NCCN(C)C)C2)c2nn(-c3ccccc3)c(C)c12` (stereo not given), the Potency result is “inactive”.

As for `Cc1ccc(S(=O)(=O)Oc2ccc(/C=N/NC(=O)c3c(Cl)cnn3C)cc2)cc1`, the Potency result was “inactive”.

For `CCN1/C(=C\c2ccc3ccccc3[n+]2CC)Sc2cc(C)ccc21`, the Potency is 11.2 µM (active).

Regarding `CC1(C)Cc2ccccc2-c2c[nH]c(=O)n21`, the Potency result is “inactive”.

For `COC(=O)c1c(NC(=O)c2ccc(S(=O)(=O)N3CCOCC3)cc2)sc2c1CCN(C(C)C)C2`, the Potency result is “inactive”.

For `Nc1ccc(Nc2ccccc2)cc1`, the Potency was 12.6 µM (active).

As for `Cc1ccccc1CN1CCC(CNC(=O)c2cc3ccc4cccnc4c3[nH]2)CC1`, the Potency is 12.6 µM (active).

On to `O=C(N/N=C/c1cccc2cccnc12)[C@H]1C[C@@H]1c1ccccc1`, for which the Potency result was “inactive”.

Take `Cc1csc(NCC(=O)c2c[nH]c3ccccc23)n1`: the Potency entry was “inactive”.

As for `Oc1ccccc1C1=NN(c2ccccc2)C(c2ccccc2)C1` (stereo not given), the Potency was 10 µM (active).

Consider `Cc1nc2c(OCc3cccc(Cl)c3)cccn2c1N(C)CC1CC1`, for which the Potency entry was “inactive”.

Regarding `Cc1cc(C)cc(OC(C)C(=O)Nc2nc3c(s2)CCCC3)c1` (stereo not given), the Potency result was “inactive”.

Turning to `CCN(CC)c1ccc(NC(=O)CN2CCN(CC(=O)Nc3ccc(Cl)cc3)CC2)cc1`, the Potency entry is “inactive”.

As for `CC(C)c1ccc(S(=O)(=O)Nc2ccc(O)c(Sc3nc4ccccc4s3)c2)cc1`, the Potency result is “inactive”.

`COc1cc(OC)c2c(C)cc(=O)oc2c1C(CCN1CCCCC1)c1ccc(N(C)C)cc1` (stereo not given): the Potency result is “inactive”.

Regarding `Cc1ccc(CN2CCC(CNC(=O)c3cnn(-c4ccc(C)cc4)c3C3CCN(C(=O)OC(C)(C)C)CC3)CC2)cc1`, the Potency result is “inactive”.

`COc1cc(/C=C/c2ccc(/C=C/c3cc(OC)c(OC)c(OC)c3)cc2)cc(OC)c1OC`: the Potency entry is “inactive”.

As for `OCCNc1ncnc2oc(-c3ccco3)c(-c3ccco3)c12`, the Potency result was “inactive”.

As to `CC1(C)CC(=O)c2cc(C(=O)NCc3ccccc3)c(=O)[nH]c2C1`, the Potency result was “inactive”.

For the molecule `CCc1ccc(C(CNc2nc(C(F)(F)F)nc3ccccc23)N(C)C)cc1` (stereo not given), the Potency was 20 µM (active).

Consider `CN(C)C1=C2C=CC=CC2/C(=C2/C=Cc3ccccc32)C=C1` (stereo not given), for which the Potency result was “inactive”.

As for `CC(=O)c1c(C)n(S(=O)(=O)c2ccc(Cl)cc2)c2ccc(NS(=O)(=O)c3ccc(Cl)cc3)cc12`, the Potency result is “inactive”.

For `CCCCCCCNc1ccc(/C=C/c2ccnc3ccccc23)cc1`, the Potency entry was “inactive”.

On to `COCCn1c(SCC(=O)Nc2nc(C)cs2)nnc1C(C)C`, for which the Potency was 11.2 µM (active).

For `O=C(O)C1CCC(CNS(=O)(=O)c2ccc(Br)cc2)CC1` (stereo not given), the Potency is 15.8 µM (active).

As to `CCn1c2ccccc2c2nnc(SCC(=O)O)nc21`, the Potency result was “inactive”.

`S=C(NCCCc1cnc[nH]1)NCCCN(Cc1ccc(Cl)c(Cl)c1)c1ccc(Br)cn1`: the Potency was 10 µM (active).

As for `O=C(NCCc1ccccc1)c1cnc2sc(N3CCCC3)nn2c1=O`, the Potency result was “inactive”.

In the case of `O=S(=O)(c1ccc(Cl)cc1)c1nc(-c2ccccc2F)oc1NCCN1CCOCC1`, the Potency entry was “inactive”.

On to `CCN(CC)c1ccc(/C=C/c2c(C)cnc3ccc(C)cc23)cc1`, for which the Potency result is “inactive”.

As to `CCc1ccc(NC(=O)C2CCCN2S(=O)(=O)c2ccc3nc(-c4ccccc4)[nH]c3c2)cc1` (stereo not given), the Potency entry is “inactive”.

In the case of `O=C(Nc1ccc2c(c1)OCO2)c1cc(-c2cccc(Cl)c2)on1`, the Potency entry was “inactive”.

Turning to `Cc1c(Cl)cccc1NC(=O)Cn1cc(C(=O)c2cccs2)c2ccccc21`, the Potency entry was “inactive”.

With `O=C1CN(Cc2ccccc2)S(=O)(=O)c2ccccc21`, the Potency entry is “inactive”.

For the molecule `Cc1nnc(NC(=O)CSc2nccn2-c2cccc(C)c2C)s1`, the Potency entry is “inactive”.

In the case of `Cc1ccc(Nc2ccccc2N)cc1`, the Potency result was “inactive”.

In the case of `N#Cc1cc2[nH]c(=O)c(=O)[nH]c2cc1[N+](=O)[O-]`, the Potency result was “inactive”.

As for `Cc1ccc(-c2cnc(C(O)c3cc(Cl)cc(Cl)c3)[nH]2)cc1` (stereo not given), the Potency entry was “inactive”.

For `Cc1ccc2oc(C(=O)Nc3ccc(S(=O)(=O)N4CCCCCC4)cc3)cc(=O)c2c1`, the Potency result is “inactive”.

`O=C(CC(NCc1cccnc1)C(=O)O)Nc1ccc(O)cc1` (stereo not given): the Potency entry was “inactive”.

For the molecule `CCc1nnc(NS(=O)(=O)c2ccc(NC(=S)NC(=O)/C=C/c3cccs3)cc2)s1`, the Potency result is “inactive”.

On to `CCCSC(=S)NC1CCS(=O)(=O)C1` (stereo not given), for which the Potency is 11.2 µM (active).

In the case of `Cc1ccc(F)cc1NC(=O)CCSc1nc(-c2ccco2)cc(C(F)(F)F)n1`, the Potency entry was “inactive”.

For the molecule `CCCOc1ccc(C(=O)C(CCC(CNCC)C(=O)c2ccc(OCCC)cc2)CNCC)cc1` (stereo not given), the Potency was 3.16 µM (active).

On to `OC(c1ccc(F)cc1)c1ncc(-c2cccc(C(F)(F)F)c2)[nH]1` (stereo not given), for which the Potency entry was “inactive”.

As for `CCOC(=O)c1ccc(N2C(=O)c3n[nH]c(C)c3C2c2ccc(O)c(OC)c2)cc1` (stereo not given), the Potency result is “inactive”.

For `CC(C)(C)c1ccc(C(=O)C[n+]2cccc3cc(Cl)ccc32)cc1`, the Potency result is “inactive”.

`COc1ccc(CCC(=O)NCCc2csc(-c3ccc(Cl)cc3)n2)cc1`: the Potency entry is “inactive”.

Take `Cc1nc(SCC(=O)Nc2ccc(C(=O)O)cc2)n[nH]1`: the Potency entry was “inactive”.

With `COc1cc(OC)c2c(c1C(CCN1CCCCC1)c1ccc(N(C)C)cc1)OC(=O)CC2c1ccc(N(C)C)cc1` (stereo not given), the Potency result was “inactive”.

`CCOc1ccc(CNC(=O)C2CCCN(c3nnc(C)c4c(C)n(-c5ccccc5)nc34)C2)cc1` (stereo not given): the Potency entry is “inactive and 12.6 µM (active)”.

As to `O=C(c1cnn2c1NC(=C1CC1)C=C2C(F)F)N1CCc2ccccc2C1`, the Potency entry is “inactive”.

Regarding `CCOCCCNC(=O)c1cn(CC)c2ccc(S(=O)(=O)N3CCc4ccccc4C3)cc2c1=O`, the Potency entry is “inactive”.

For `Cc1ccc(Cl)cc1N1CCN(C(=O)C2CCC(CNS(=O)(=O)c3cccs3)CC2)CC1` (stereo not given), the Potency result was “inactive”.

`CCOC(=O)c1c(NC(=O)C(C)Sc2c[nH]c3ccccc23)sc2c1CCC2` (stereo not given): the Potency was 25.1 µM (active).

Regarding `Cc1ccc(C)c(Cn2c(CCCNC(=O)C3CCCCC3)nc3ccccc32)c1`, the Potency result was “inactive”.

On to `CC1=C(C(=O)OCC2CCCCC2)C(c2c(F)cccc2Cl)CC(=O)N1` (stereo not given), for which the Potency result was “inactive”.

As to `CCN(CC)CCNC(=O)Cn1ncc2c3ccccc3n(Cc3ccccc3C)c2c1=O`, the Potency is 15.8 µM (active).

As to `Cc1ccc(C)c(Cn2c(=O)n(CCC(=O)NCc3ccc4c(c3)OCO4)c(=O)c3sccc32)c1`, the Potency result is “inactive”.

For `COc1cc(CN(C(=O)c2ccccc2Br)c2ccccn2)cc(OC)c1OC`, the Potency entry was “inactive”.

On to `CCOC(=O)c1c(C)[nH]c2c1-c1ccccc1C(=O)C2=O`, for which the Potency was 1.26 µM (active).

For the molecule `NC1=CC(=O)C(=O)c2cccnc21`, the Potency is 6.31 µM (active).

On to `O=C1O/C(=C\c2ccc(O)cc2)C(O)=C1c1ccc(O)cc1`, for which the Potency entry was “inactive”.

As for `Nc1nc(N)c(N=O)c(N)n1`, the Potency entry is “inactive”.

For `N=c1n(CCc2ccccc2)c2ccccc2n1Cc1ccccc1F`, the Potency result is “inactive”.

On to `CCOC(=O)c1c(S(=O)(=O)N2CCC(C(=O)NCc3ccccc3OC)CC2)c(C)n(C)c1C`, for which the Potency result was “inactive”.

Regarding `CCC(=O)N1CCc2cc(Br)cc(S(=O)(=O)CCC(=O)NCCc3ccc(OC)c(OC)c3)c21`, the Potency entry is “inactive”.

Regarding `O=C(CSc1ccccc1)Nc1cc(Cl)ccc1Oc1ccccc1`, the Potency result is “inactive”.

Regarding `Cc1ccc(CNC(=O)CCc2c(C)nc3c(c(C)nn3-c3ccccc3)c2C)cc1`, the Potency result is “inactive”.

Take `CC(C)=CCCC1(C)C=Cc2c(ccc3c2[nH]c2cc(O)c(C)cc23)O1` (stereo not given): the Potency was 15.8 µM (active).

Regarding `Cc1cccc(NC(=O)N2CCC(CN3CCc4ccccc4C3)CC2)c1C`, the Potency result was “inactive”.

For `Cc1ccc(C)c(N2CCN(c3ccc4cc(S(=O)(=O)N5CCC(C)CC5)ccc4n3)CC2)c1`, the Potency result is “inactive”.

For the molecule `CCCC[C@@H]1CN=C(N)N1CCc1cc(C(F)(F)F)cc(C(F)(F)F)c1`, the Potency is 15.8 µM (active).

Consider `CCOc1ccccc1NC(=O)c1ccc2c(c1)CCN2S(=O)(=O)c1ccc(C)cc1`, for which the Potency result was “inactive”.

Consider `CCOc1cccc(C(=O)Nc2nnc(S(=O)(=O)N(C)c3ccc(C)cc3)s2)c1`, for which the Potency entry was “inactive”.

As for `Cc1ccc(S(=O)(=O)NCC2CCC(C(=O)N3CCOCC3)CC2)cc1` (stereo not given), the Potency entry was “inactive”.

Regarding `Cc1ccc(CN2CCC(CNC(=O)c3cnn(-c4ccccc4Cl)c3C3CCN(C(=O)OC(C)(C)C)CC3)CC2)cc1`, the Potency was 17.8 µM (active).

For `CCN(CC)CCOc1ccc2c(c1)C(=NNC(=O)c1ccccn1)c1cc(OCCN(CC)CC)ccc1-2`, the Potency was 15.8 µM (active).

As to `CN1CCN(c2oc(-c3ccc(COc4ccc(Cl)cc4)o3)nc2C#N)CC1`, the Potency entry was “inactive”.

Consider `CCn1c(=O)c2cc(C(=O)NCCc3ccc(Cl)cc3)sc2c2ccccc21`, for which the Potency entry was “inactive”.
